Reference: PubChem BioAssay (Tox21)
Results filed as inconclusive are left out. Active and inactive are the calls of the source. The call rests on the fitted dose curve; in most records, active means well fitted curve in the direction sought with a large enough effect in the repeat runs; inconclusive means weak or mixed curves; inactive means no such curve, though single readings can be large; an effect the other way counts as inactive or inconclusive.

What was measured:
[1] = A CellTox Green Cytotoxicity Assay to monitor cytotoxicity in HEK293 cells - 40 hour (AID 1224871); further: nearly all actives have a fitted effect of over 45% in size
How it was run: (§1)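 HEK293 cells, 600/well, were preincubated 5 hours and then exposed to compounds at 37 C for up to 40 hours. A cell-impermeant cyanine dye staining dead-cell DNA was read by fluorescence at 0, 8, 16, 24, 32 and 40 h time points.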

[2] = qHTS RealTime-Glo MT Cell Viability Assay in HepG2 cells - 8 hour (AID 1224873); further: nearly all actives have a fitted effect of over 55% in size
How it was run: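 HepG2 cells mixed with RealTime-Glo MT reagents (NanoLuc plus cell-permeant prosubstrate) were seeded at 600 cells/well, incubated 5 h at 37 C/5% CO2, then pinned with compounds in DMSO; nonlytic luminescence tracked viability during 40 h treatment.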

[3] = qHTS RealTime-Glo MT Cell Viability Assay in HEK293 cells - 40 hour (AID 1224874); conditions: RealTime-Glo luminescence; max response: hits give low values; further: nearly all actives have a fitted effect of over 50% in size; further: potency means the concentration at half of the fitted maximal effect
How it was run: (§2)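 600 cells/well were plated with the nonlytic NanoLuc/prosubstrate reagent, pre-incubated 5 h, then given 23 nL of compound in DMSO. Incubation at 37 C for 40 h, with luminescence from viable-cell-reduced substrate read repeatedly from 0 h.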

[4] = A CellTox Green Cytotoxicity Assay to monitor cytotoxicity in HEK293 cells - 24 hour (AID 1224875); further: series mostly up to about 77 µM; nearly all actives have a fitted effect of over 45% in size
How it was run: as §1

[5] = A CellTox Green Cytotoxicity Assay to monitor cytotoxicity in HepG2 cells - 16 hour (AID 1224876); further: nearly all actives have a fitted effect of over 45% in size
How it was run: (§3)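 HepG2 cells, 600/well, preincubated 5 h with CellTox Green dye, then exposed to Tox21 compounds in DMSO at 37 C for up to 40 h. Dead-cell DNA fluorescence read at the indicated time point.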

[6] = qHTS RealTime-Glo MT Cell Viability Assay in HepG2 cells - 32 hour (AID 1224877); further: nearly all actives have a fitted effect of over 55% in size; further: potency means the concentration at half of the fitted maximal effect
How it was run: (§4)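 HepG2 cells (600/well) were dispensed with RealTime-Glo reagents, incubated 5 h at 37 °C, then treated with compounds in DMSO for up to 40 h. Nonlytic NanoLuc luminescence reflecting viable cells was read at each stated time point.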

[7] = A CellTox Green Cytotoxicity Assay to monitor cytotoxicity in HepG2 cells - 24 hour (AID 1224878); further: nearly all actives have a fitted effect of over 45% in size
How it was run: as §3

[8] = A CellTox Green Cytotoxicity Assay to monitor cytotoxicity in HepG2 cells - 40 hour (AID 1224879); further: nearly all actives have a fitted effect of over 40% in size
How it was run: as §3

[9] = qHTS RealTime-Glo MT Cell Viability Assay in HEK293 cells - 0 hour (AID 1224880)
How it was run: as §2

[10] = A CellTox Green Cytotoxicity Assay to monitor cytotoxicity in HEK293 cells - 32 hour (AID 1224881); further: nearly all actives have a fitted effect of over 40% in size
How it was run: as §1

[11] = A CellTox Green Cytotoxicity Assay to monitor cytotoxicity in HepG2 cells - 0 hour (AID 1224882); further: nearly all actives have a fitted effect of over 35% in size
How it was run: as §3

[12] = A CellTox Green Cytotoxicity Assay to monitor cytotoxicity in HepG2 cells - 32 hour (AID 1224883); further: nearly all actives have a fitted effect of over 50% in size
How it was run: as §3

[13] = A CellTox Green Cytotoxicity Assay to monitor cytotoxicity in HEK293 cells - 8 hour (AID 1224884); further: nearly all actives have a fitted effect of over 35% in size
How it was run: as §1

[14] = qHTS RealTime-Glo MT Cell Viability Assay in HepG2 cells - 16 hour (AID 1224885); further: nearly all actives have a fitted effect of over 50% in size
How it was run: as §4

[15] = qHTS RealTime-Glo MT Cell Viability Assay in HEK293 cells - 24 hour (AID 1224886); further: nearly all actives have a fitted effect of over 50% in size; further: potency means the concentration at half of the fitted maximal effect
How it was run: (§5)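 HEK293 cells seeded with NanoLuc/prosubstrate reagent, rested 5 h at 37 C, then dosed and kept at 37 C up to 40 h. Nonlytic real-time luminescence from viable cells read at 0, 8, 16, 24, 32 and 40 h.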

[16] = qHTS RealTime-Glo MT Cell Viability Assay in HEK293 cells - 8 hour (AID 1224887); further: nearly all actives have a fitted effect of over 50% in size; further: potency means the concentration at half of the fitted maximal effect
How it was run: as §2

[17] = A CellTox Green Cytotoxicity Assay to monitor cytotoxicity in HEK293 cells - 16 hour (AID 1224888); further: nearly all actives have a fitted effect of over 35% in size
How it was run: as §1

[18] = qHTS RealTime-Glo MT Cell Viability Assay in HepG2 cells - 0 hour (AID 1224889); further: nearly all actives have a fitted effect of over 50% in size
How it was run: as §4

[19] = A CellTox Green Cytotoxicity Assay to monitor cytotoxicity in HepG2 cells - 8 hour (AID 1224890); further: nearly all actives have a fitted effect of over 45% in size
How it was run: as §3

[20] = qHTS RealTime-Glo MT Cell Viability Assay in HEK293 cells - 16 hour (AID 1224872); further: nearly all actives have a fitted effect of over 50% in size; further: potency means the concentration at half of the fitted maximal effect
How it was run: as §5
On the % scale 0 is the no-effect control and ±100 the full control effect.

ClC(Cl)Br
inactive: Potency [1] | Potency [2] | max response [3] 8.21% | Potency [4] | Potency [5] | Potency [6] | Potency [7] | Potency [8] | outcome [9] | Potency [10] | outcome [11] | Potency [12] | Potency [13] | Potency [14] | Potency [15] | Potency [16] | Potency [17] | Potency [18] | Potency [19]

OC(c1ccccc1)(c1ccccc1)C1CCNCC1
inactive: Potency [1] | Potency [2] | max response [3] -12.9% | Potency [4] | Potency [5] | Potency [6] | Potency [7] | Potency [8] | outcome [9] | Potency [10] | outcome [11] | Potency [12] | Potency [13] | Potency [14] | Potency [15] | Potency [16] | Potency [17] | Potency [18] | Potency [19]

CCCCOC(=O)[C@@H](C)Oc1ccc(Oc2ccc(C#N)cc2F)cc1
inactive: Potency [1] | Potency [4] | Potency [5] | Potency [6] | Potency [7] | Potency [8] | outcome [9] | Potency [10] | outcome [11] | Potency [12] | Potency [13] | Potency [17] | Potency [18] | Potency [19]
active: Potency [20] 13.7 µM | Potency [3] 38.7 µM | Potency [15] 19.4 µM | Potency [16] 12.2 µM

CC(CCc1ccccc1)NC(C)C(O)c1ccc(O)cc1 (configuration not stated)
inactive: Potency [1] | Potency [2] | max response [3] -21.9% | Potency [4] | Potency [5] | Potency [6] | Potency [7] | Potency [8] | outcome [9] | Potency [10] | outcome [11] | Potency [12] | Potency [13] | Potency [14] | Potency [15] | Potency [16] | Potency [17] | Potency [18] | Potency [19]

N#CCCC#N
inactive: Potency [1] | Potency [2] | max response [3] 17.5% | Potency [4] | Potency [5] | Potency [6] | Potency [7] | Potency [8] | outcome [9] | Potency [10] | outcome [11] | Potency [12] | Potency [13] | Potency [14] | Potency [16] | Potency [17] | Potency [18] | Potency [19]

CNC(=O)Oc1ccccc1C1OCCO1
inactive: Potency [1] | Potency [2] | max response [3] -0.764% | Potency [5] | Potency [6] | Potency [7] | Potency [8] | outcome [9] | Potency [10] | outcome [11] | Potency [12] | Potency [13] | Potency [14] | Potency [15] | Potency [16] | Potency [17] | Potency [18] | Potency [19]

CCN(Cc1ccc(Cl)nc1)/C(=C/[N+](=O)[O-])NC
inactive: Potency [1] | Potency [2] | max response [3] 2.66% | Potency [4] | Potency [5] | Potency [6] | Potency [7] | Potency [8] | outcome [9] | outcome [11] | Potency [12] | Potency [13] | Potency [14] | Potency [15] | Potency [16] | Potency [17] | Potency [18] | Potency [19]

CCCCCCI
active: Potency [6] 34.7 µM
inactive: Potency [1] | Potency [2] | max response [3] -0.352% | Potency [4] | Potency [5] | Potency [7] | Potency [8] | Potency [10] | outcome [11] | Potency [12] | Potency [13] | Potency [14] | Potency [15] | Potency [16] | Potency [17] | Potency [18] | Potency [19]

O=C(Nc1ccccc1)N(Cc1ccc(Cl)cc1)C1CCCC1
active: Potency [20] 21.9 µM | Potency [3] 24.5 µM | Potency [15] 21.9 µM | Potency [16] 24.5 µM
inactive: Potency [1] | Potency [4] | Potency [5] | Potency [7] | Potency [8] | outcome [9] | Potency [10] | outcome [11] | Potency [12] | Potency [13] | Potency [17] | Potency [18] | Potency [19]

CCOP(=S)(OCC)Oc1ncn(-c2ccccc2)n1
inactive: Potency [1] | Potency [20] | Potency [2] | Potency [5] | Potency [6] | Potency [7] | Potency [8] | Potency [10] | outcome [11] | Potency [12] | Potency [13] | Potency [15] | Potency [16] | Potency [17] | Potency [18] | Potency [19]

CC(=O)CC(c1ccc(Cl)cc1)c1c(O)c2ccccc2oc1=O (configuration not stated)
inactive: Potency [1] | Potency [2] | max response [3] -9.42% | Potency [4] | Potency [5] | Potency [6] | Potency [7] | Potency [8] | outcome [9] | Potency [10] | outcome [11] | Potency [12] | Potency [13] | Potency [16] | Potency [17] | Potency [18] | Potency [19]

COC(=O)c1ccccc1S(=O)(=O)NC(=O)Nc1nc(C)cc(C)n1
inactive: Potency [1] | Potency [2] | max response [3] 7.64% | Potency [4] | Potency [5] | Potency [6] | Potency [7] | Potency [8] | outcome [9] | Potency [10] | outcome [11] | Potency [12] | Potency [13] | Potency [14] | Potency [15] | Potency [16] | Potency [17] | Potency [18] | Potency [19]

O=P(O)(Oc1ccccc1)Oc1ccccc1
inactive: Potency [1] | Potency [2] | max response [3] 11.6% | Potency [4] | Potency [5] | Potency [6] | Potency [7] | Potency [8] | outcome [9] | Potency [10] | outcome [11] | Potency [12] | Potency [13] | Potency [14] | Potency [16] | Potency [17] | Potency [18] | Potency [19]

CCS(=O)(=O)C(C)(C)S(=O)(=O)CC
inactive: Potency [1] | Potency [2] | max response [3] 3.47% | Potency [4] | Potency [5] | Potency [6] | Potency [7] | Potency [8] | outcome [9] | Potency [10] | outcome [11] | Potency [12] | Potency [13] | Potency [14] | Potency [15] | Potency [16] | Potency [17] | Potency [18] | Potency [19]

CCCCC(=O)Cl
inactive: Potency [1] | Potency [2] | max response [3] 5.77% | Potency [4] | Potency [5] | Potency [6] | Potency [7] | Potency [8] | outcome [9] | Potency [10] | outcome [11] | Potency [12] | Potency [13] | Potency [14] | Potency [15] | Potency [16] | Potency [17] | Potency [18] | Potency [19]
